CYP2C19 inhib – blocks human cytochrome P450 2C19 | P33261 | CYP2C19 Supersomes, luciferin-H EGE luminescence, 30 min | inhibition, % at 5 µM | 96,000 tested, 21% active;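 active means CYP2C19 inhibition above a set limit at 5 µM in the primary screen, cut at about 50% in these data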
Target sequence (P33261 whole entry, looked up): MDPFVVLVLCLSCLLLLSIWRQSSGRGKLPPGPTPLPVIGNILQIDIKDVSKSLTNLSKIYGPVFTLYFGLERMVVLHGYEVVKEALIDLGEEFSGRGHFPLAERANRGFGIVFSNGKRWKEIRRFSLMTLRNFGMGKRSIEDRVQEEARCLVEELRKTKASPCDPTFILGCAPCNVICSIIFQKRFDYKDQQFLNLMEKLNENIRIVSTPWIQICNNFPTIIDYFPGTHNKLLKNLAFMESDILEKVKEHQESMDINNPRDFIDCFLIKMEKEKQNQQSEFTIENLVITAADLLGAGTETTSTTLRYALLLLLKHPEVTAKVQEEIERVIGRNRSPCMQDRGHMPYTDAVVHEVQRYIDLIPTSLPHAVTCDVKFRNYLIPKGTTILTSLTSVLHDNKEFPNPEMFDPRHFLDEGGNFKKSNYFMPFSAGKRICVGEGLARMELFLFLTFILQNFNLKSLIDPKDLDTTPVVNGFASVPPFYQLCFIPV
CYP2C9 inhib – human CYP2C9 inhibition; 96,000 tested, 20% active; inhibition, % at 5 µM; AID 777; CYP2C9 Supersomes, luciferin-H conversion, luminescence;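 active means blocking of liver enzyme CYP2C9 beyond about 50% at 5 µM, limit read from the data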
CYP2C9 activ – activators of human CYP2C9 | recombinant CYP2C9, luciferin-H conversion, luminescence; active compounds read high; factor 1 = untreated enzyme, 0 = blocked | activation factor at 5 µM | 96,000 tested, 1.4% active | AID 1024;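 active means activation factor of 2 or more for CYP2C9 at a 5 µM dose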
CYP2C19 activ – increases human CYP2C19 enzyme activity; P33261; recombinant CYP2C19, luciferin-H EGE luminescence; active compounds read high; 0 = fully inhibited enzyme, 1 = untreated enzyme; activation factor at 5 µM; 96,000 tested, under 10 active; AID 1025;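 active means activation factor of at least 2 at 5 µM in the primary screen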
Cav32 inh – blocks human Cav3.2 T-type calcium channel. O95180. Cav3.2-expressing cells, Fluo-4 calcium fluorescence FDSS; active compounds read low. B-score at 10 µM. 100,000 tested, 4% active. AID 449739;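 active means single-dose well whose peak fluorescence ratio is a statistical outlier from its plate by either plate-standardised score or position-corrected B-score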
Numbers stand for hits; . = inactive; / = no result shown. This is a sample that favours compounds with a hit; in the whole collection about 27% have one here.

SMILES | CYP2C19 inhib | CYP2C9 inhib | CYP2C9 activ | CYP2C19 activ | Cav32 inh
Cc1nc2sc(C(c3ccc(C(C)C)cc3)N3CCN(CCO)CC3)c(O)n2n1 (centres undefined) | . | . | . | . | .
Cc1noc(NS(=O)(=O)c2ccc(NC(=O)COc3ccc(Cl)cc3Cl)cc2)c1C | . | 71 | . | . | /
CC(=O)c1ccc(NC(=O)CN2C(=O)COc3ccc(Cl)cc32)cc1 | 75 | . | . | . | .
NC(=S)NNC(=O)c1ccccc1 | . | . | . | . | .
CC1CCCCC1NC(=O)CSc1nnc(COc2ccccc2Cl)o1 (centres undefined) | . | . | . | . | .
CC(C)(C)c1cc(NC(=O)COc2ccc(Br)cc2)n(-c2ccccc2)n1 | . | . | . | . | .
CN(CCNC(=O)C1CCN(S(=O)(=O)N2CCOCC2)CC1)CCc1ccccc1 | . | . | . | . | .
COCCCNC(=O)c1cccc(C(=O)NCCCOC)c1 | . | . | . | . | .
O=C(O)c1cc(S(=O)(=O)N2CCOCC2)ccc1N1CCOCC1 | . | . | . | . | .
O=C(c1ccco1)N(Cc1ccc([N+](=O)[O-])cc1)c1ccc(Cl)cc1 | . | 94 | . | . | -6.9
CS(=O)(=O)N(Cc1ccccc1)c1ccc(C(=O)NCc2cccnc2)cc1 | 91.3 | 91.2 | . | . | .
COc1ccc(OC)c(C2=NOC(C(=O)Nc3cc(C)nn3-c3ccccc3)C2)c1 (centres undefined) | . | . | . | . | .
CCCOC(=O)c1ccc(OC(=O)c2ccco2)cc1 | . | . | 2 | . | .
Cc1ccc(-c2csc(NC(=O)c3cccc([N+](=O)[O-])c3)n2)cc1 | . | . | . | . | .
COCc1c(C(=O)N2CCN(c3ccc(C(F)(F)F)cn3)CC2)oc2ccccc12 | 80 | . | . | . | -4.7
CC1(C)Cc2c(C#N)c(N3CCN(C(=O)c4ccco4)CC3)nc(-c3ccco3)c2CS1 | / | / | / | / | .
CCOC(=O)c1cnn2c(C(F)(F)F)cc(-c3cn(C)nc3C)nc12 | 57 | 85 | . | . | .
COc1cc(NC(=O)C2CCCN(S(=O)(=O)c3cccc4nsnc34)C2)cc(OC)c1 (centres undefined) | . | 62.9 | . | . | .
COC(=O)C(NC(=O)c1ccccc1C)(Nc1ncc(S(=O)(=O)c2ccc([N+](=O)[O-])cc2)s1)C(F)(F)F (centres undefined) | . | 60 | . | . | -7.8
O=S(=O)(NC1CCCCC1NS(=O)(=O)c1ccc(F)cc1)c1ccc(F)cc1 (centres undefined) | 62 | 87 | . | . | .
CC1CCCCN1C(=O)CSc1ccc(-c2ccc(F)cc2)nn1 (centres undefined) | 60.9 | . | . | . | .
Clc1ccc(Cc2nn3c(Cn4nnc5ccccc54)nnc3s2)cc1 | . | 72.8 | . | . | .
O=C(C1=C[C@H](C2CCCCC2)C[C@H](OCCCCO)O1)N1CCN(Cc2ccc3c(c2)OCO3)CC1 | / | / | / | / | .
O=S(=O)(CCOc1ccccc1)c1nc2ccccc2[nH]1 | 73 | . | . | . | .
CCOC(=O)c1nn(-c2ccccc2C)c2nc(CC(C)C)c(C#N)c(=O)n12 | / | / | / | / | .
SMILES | CYP2C19 inhib | CYP2C9 inhib | CYP2C9 activ | CYP2C19 activ | Cav32 inh
CC1(CC(=O)O)C(=O)N=C2C=CC=CN21 (centres undefined) | / | / | / | / | .
COc1ccc(OC)c(NC(=O)CS(=O)(=O)c2ccccc2)c1 | 69 | . | 4.3 | . | .
CC(C)CN(Cc1cc2ccccc2[nH]c1=O)C(=O)c1cccnc1 | . | . | . | . | .
CCC(C)NS(=O)(=O)c1ccc(-c2csnn2)s1 (centres undefined) | 100 | . | . | . | .
O=C(OCCOc1ccccc1Cl)c1ccc(-n2cnnn2)cc1 | . | . | . | . | .
CCOc1ccc(C2CC(c3cccc(OC)c3OC)n3nnnc3N2)cc1Cl (centres undefined) | 97.7 | 89.2 | . | . | -4.13
Cc1n[nH]c(C)c1C(=O)CC1(O)C(=O)N(CCc2ccccc2)c2ccc(Br)cc21 (centres undefined) | 56 | 66 | . | . | .
CCC(=O)N1CCc2cc(Br)cc(S(=O)(=O)CCC(=O)NCCc3ccccc3)c21 | . | 71.5 | . | . | .
COc1ccc(NCc2cc3ccccc3[nH]c2=O)cc1 | 82 | . | . | . | .
O=C(c1ccncc1)c1ccc(N2CCN(C3CC(=O)N(Cc4ccccc4)C3=O)CC2)cc1 (centres undefined) | 85.9 | 60.5 | . | . | .
CCOc1ccccc1NC(=O)CSCC(=O)Nc1ccccc1 | 92.7 | . | 2.6 | . | .
COC(=O)C(NC(=O)c1ccc(F)cc1)(Nc1ncc(S(=O)(=O)c2ccc([N+](=O)[O-])cc2)s1)C(F)(F)F (centres undefined) | 50 | 88 | . | . | -8.2
CCCCOC(=O)n1c(SCC(=O)N(C)C)nc2ccccc21 | . | 77 | . | . | .
C=CCNc1nc(NCc2ccccc2)c(C#N)c2c1CN(C)CC2 | . | . | . | . | .
c1ccc(-c2nnc(OCCN3CCOCC3)c3ccccc23)cc1 | . | . | . | . | .
COC(=O)c1ccc(Cl)c(NC(=O)CN2CCN(Cc3ccccc3)CC2)c1 | . | . | . | . | .
COc1ccccc1CN1[C@@H](CC(=O)O)c2cc(F)ccc2S1(=O)=O | / | / | / | / | .
Cc1ccc(SC(C)c2nc(-c3ccccc3)no2)cc1 (centres undefined) | 90 | 85 | . | . | .
CCn1c(=O)cc(N2CCC3(CC2)OCCO3)[nH]c1=O | . | . | . | . | .
CCNC(=O)C1(c2ccccc2)CCCC1 | . | . | . | . | .
COc1ccc(-c2nc(-c3ccccc3)[nH]c(=O)c2C#N)cc1 | . | 65 | . | . | .
CC(=O)Nc1ccccc1Nc1cc(C#N)c(C#N)cc1[N+](=O)[O-] | . | . | . | . | .
O=C(c1ccc(Cl)cc1)c1cc(-c2ccccn2)c(N2CCOCC2)s1 | . | . | . | . | .
CC(C)OC(=O)c1nnn(-c2nonc2N)c1CSc1ccccn1 | 74.4 | 57.1 | . | . | /
CCO[C@H]1OC(C(=O)O)=C[C@@H](c2ccc3c(c2)OCO3)[C@@H]1CCCO | / | / | / | / | .
SMILES | CYP2C19 inhib | CYP2C9 inhib | CYP2C9 activ | CYP2C19 activ | Cav32 inh
CCOC(=O)N1CCOCCOCCN(C(=O)OCC)CCOCC1 | . | . | . | . | .
COc1cc(NC(=O)c2cc(-n3cnnc3)ccc2Cl)cc(OC)c1 | . | . | . | . | /
CCOC(=O)CNC(=O)CSc1nnc(-c2ccccc2OC)n1CC | . | . | . | . | .
Cc1nn(-c2ccc(Cl)cc2)c2[nH]c(=O)c(CNCc3ccc4c(c3)OCO4)cc12 | 64.6 | 55.6 | . | . | .
O=C(CN1CCCCC1)Nc1ccc(S(=O)(=O)NC2CCCCC2)cc1 | . | 72 | . | . | .
COc1ccc2c(c1OC)C(=O)OC2CC(=O)c1ccc(N(C)C)cc1 (centres undefined) | . | . | . | . | .
CC1CC(C)CN(C(=O)CN2CCN(Cc3ccc(Cl)cc3)C2=O)C1 (centres undefined) | . | . | . | . | .
CC(=O)c1c(C)[nH]c(C(=O)Nc2ccc(C)cn2)c1C | . | . | . | . | .
CC(=O)c1c(C)[nH]c(C(=O)Nc2cc(C)cc(C)c2)c1C | 58.0 | 84.0 | . | . | .
